According to the supplement of paper PMC10849652:
About 8,800 targets were measured; listed, in parts, are those with a hit and a random draw of the rest. About 0.5% of all pairs of compound and target were hits. Values without a mark were called inactive.

Key:
Test in all cases: log2 fold change, soluble protein after heating vs DMSO (PISA); higher = thermal stabilisation; K562 lysate, 10 uM; active = over 0.2 and 3.5 SD of the protein, either way, in both replicates (recomputed)
[1] = compound: CCCS(=O)(=O)Nc1ccc(F)c(C(=O)c2c[nH]c3ncc(-c4ccc(Cl)cc4)cc23)c1F [vemurafenib]
Method in brief: (§1)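 Thermal stability, expressed as log-two fold change relative to solvent controls, is given from duplicates. Crude K562 extract in PBS pH 7.4 with 1 mM MgCl2, at 1 mg/mL protein, was treated with 10 μM compound for 30 min and heated in aliquots for 3 min across 48°C-58°C. After pooling, adjustment to 0.5% NP-40 at 4°C and centrifugation at 21,000xg for 90 min, supernatant protein was measured by TMTpro 16plex LC-MS/MS with channel sums equalised.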

[2] = compound: CCCS(=O)(=O)Nc1ccc(F)c(C(=O)c2c[nH]c3ncc(Cl)cc23)c1F
Method in brief: as §1

[3] = compound: CCN(CCCOc1ccc2c(Nc3cc(CC(=O)Nc4cccc(F)c4)[nH]n3)ncnc2c1)CCOP(=O)(O)O [barasertib]
Method in brief: as §1

[4] = compound: CC[C@@H]1C(=O)N(C)c2cnc(Nc3ccc(C(=O)NC4CCN(C)CC4)cc3OC)nc2N1C1CCCC1
Method in brief: as §1

[5] = compound: CC[C@@H]1C(=O)N(C)c2cnc(Nc3ccc(C(=O)N[C@H]4CC[C@H](N5CCN(CC6CC6)CC5)CC4)cc3OC)nc2N1C(C)C [volasertib]
Method in brief: as §1

[6] = compound: CCn1c(C(=O)N(C2CC2)C2CC2)cc2c3c(ncn3C)c(Nc3cc(C)n(C)n3)nc21
Method in brief: as §1

[7] = compound: CCn1cc(-c2ccnc3[nH]c(-c4cccc(CN(C)C)c4)cc23)c(-c2ccc(NC(=O)N(C)C)cc2)n1
Method in brief: as §1

[8] = compound: CN1CCC(CNc2ccc3ncc(-c4cccc(OC(F)(F)F)c4)n3n2)CC1
Method in brief: as §1

[9] = compound: CN1CCN(CCOc2cc(OC3CCOCC3)c3c(Nc4c(Cl)ccc5c4OCO5)ncnc3c2)CC1 [saracatinib]
Method in brief: as §1

[10] = compound: CN1CCN(c2nc(C3=C(c4c[nH]c5ccccc45)C(=O)NC3=O)c3ccccc3n2)CC1 [sotrastaurin]
Method in brief: as §1

[11] = compound: CN1CC[C@H](c2c(O)cc(O)c3c(=O)cc(-c4ccccc4Cl)oc23)[C@H](O)C1 [alvocidib]
Method in brief: as §1

[12] = compound: CN1CCc2c(c3ccccc3n2Cc2ccc(C(=O)NO)cc2)C1 [Tubastatin A]
Method in brief: as §1

[13] = compound: CNC(=O)C1=CC=CC=C1NC2=NC(=NC=C2Cl)NC3=C(C=C(C=C3)N4CCOCC4)OC
Method in brief: as §1

[14] = compound: CNC(=O)c1ccc(Nc2ncc(C(F)(F)F)c(NCc3nccnc3N(C)S(C)(=O)=O)n2)cc1 [defactinib]
Method in brief: as §1

[15] = compound: CNc1nc(-c2ccc3c(N)n[nH]c3c2)cc(N2C[C@@H](C(=O)NC3CCCCC3)CC[C@H]2C)n1
Method in brief: as §1

[16] = compound: COC(=O)N[C@@H](C)CNc1nccc(-c2cn(C(C)C)nc2-c2cc(Cl)cc(NS(C)(=O)=O)c2F)n1 [encorafenib]
Method in brief: as §1

[17] = compound: COC(=O)[C@H](CCSC)NC(=O)C1=C(C=C(C=C1)NC[C@H](CS)N)C2=CC=CC=C2
Method in brief: as §1

[18] = compound: COc1cc(Nc2ncc3c(n2)-c2ccc(Cl)cc2C(c2c(F)cccc2OC)=NC3)ccc1C(=O)O [alisertib]
Method in brief: as §1

[19] = compound: COc1cc2nc(-c3cc(F)ccc3O)nc(N[C@@H]3CNC[C@H]3C(C)(C)O)c2cc1OC
Method in brief: as §1

[20] = compound: COc1cc2ncnc(Nc3ccc(F)c(Cl)c3)c2cc1OCCCN1CCOCC1 [gefitinib]
Method in brief: as §1

Sequence of UniProt Q6EEV4 (Q6EEV4 whole entry, looked up): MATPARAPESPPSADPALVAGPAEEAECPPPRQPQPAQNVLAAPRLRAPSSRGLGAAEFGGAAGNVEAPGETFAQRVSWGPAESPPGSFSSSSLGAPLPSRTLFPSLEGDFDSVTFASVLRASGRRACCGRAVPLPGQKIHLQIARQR
Sequence of UniProt O00264 (O00264 whole entry, looked up): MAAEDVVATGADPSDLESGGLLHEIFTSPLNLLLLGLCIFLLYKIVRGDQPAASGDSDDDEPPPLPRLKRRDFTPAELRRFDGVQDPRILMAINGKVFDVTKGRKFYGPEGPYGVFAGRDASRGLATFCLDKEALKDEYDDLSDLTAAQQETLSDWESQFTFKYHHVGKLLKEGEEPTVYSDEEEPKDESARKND
Sequence of UniProt Q8N4L2 (Q8N4L2 whole entry, looked up): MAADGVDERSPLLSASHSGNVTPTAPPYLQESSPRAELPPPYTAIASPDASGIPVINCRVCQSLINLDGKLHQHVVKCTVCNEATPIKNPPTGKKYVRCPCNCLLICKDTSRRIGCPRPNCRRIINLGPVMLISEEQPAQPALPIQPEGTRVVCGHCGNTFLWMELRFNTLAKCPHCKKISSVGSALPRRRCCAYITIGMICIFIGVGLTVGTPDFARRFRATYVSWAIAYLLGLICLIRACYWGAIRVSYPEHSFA
Sequence of UniProt P28340 (P28340 whole entry, looked up): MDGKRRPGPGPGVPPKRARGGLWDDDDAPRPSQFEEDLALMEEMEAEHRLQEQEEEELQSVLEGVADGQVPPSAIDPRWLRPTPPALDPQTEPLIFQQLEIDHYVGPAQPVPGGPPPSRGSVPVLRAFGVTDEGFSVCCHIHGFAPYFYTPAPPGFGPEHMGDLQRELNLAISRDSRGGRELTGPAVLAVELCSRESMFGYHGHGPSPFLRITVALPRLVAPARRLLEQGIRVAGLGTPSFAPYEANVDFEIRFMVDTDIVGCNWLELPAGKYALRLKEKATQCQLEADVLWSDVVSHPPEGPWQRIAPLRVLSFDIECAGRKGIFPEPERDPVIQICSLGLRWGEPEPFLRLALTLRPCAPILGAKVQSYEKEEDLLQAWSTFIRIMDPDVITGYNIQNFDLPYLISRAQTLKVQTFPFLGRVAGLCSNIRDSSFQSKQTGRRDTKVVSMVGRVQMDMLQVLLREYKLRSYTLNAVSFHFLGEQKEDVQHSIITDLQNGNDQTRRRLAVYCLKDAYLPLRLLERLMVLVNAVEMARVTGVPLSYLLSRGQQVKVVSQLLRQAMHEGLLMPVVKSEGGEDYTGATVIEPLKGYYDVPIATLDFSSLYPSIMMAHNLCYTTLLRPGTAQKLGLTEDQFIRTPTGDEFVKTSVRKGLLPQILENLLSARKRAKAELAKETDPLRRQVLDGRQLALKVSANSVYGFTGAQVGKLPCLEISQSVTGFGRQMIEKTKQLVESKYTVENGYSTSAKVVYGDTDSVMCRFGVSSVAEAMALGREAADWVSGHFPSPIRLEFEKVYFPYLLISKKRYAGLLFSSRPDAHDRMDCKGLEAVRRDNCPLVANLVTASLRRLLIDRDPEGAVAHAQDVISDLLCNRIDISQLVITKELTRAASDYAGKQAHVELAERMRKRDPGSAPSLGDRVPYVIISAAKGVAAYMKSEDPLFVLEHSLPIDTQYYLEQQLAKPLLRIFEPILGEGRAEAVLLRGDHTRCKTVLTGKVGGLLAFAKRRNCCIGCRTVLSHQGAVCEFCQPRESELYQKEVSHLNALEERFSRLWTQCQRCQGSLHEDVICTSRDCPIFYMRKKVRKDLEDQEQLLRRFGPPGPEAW
Sequence of UniProt Q96CD2 (Q96CD2 whole entry, looked up): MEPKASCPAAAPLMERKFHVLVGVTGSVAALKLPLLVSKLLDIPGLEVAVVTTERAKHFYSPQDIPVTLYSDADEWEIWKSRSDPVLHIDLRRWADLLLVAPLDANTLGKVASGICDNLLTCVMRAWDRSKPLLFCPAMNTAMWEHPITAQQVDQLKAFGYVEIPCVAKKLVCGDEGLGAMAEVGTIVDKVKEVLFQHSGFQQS
Sequence of UniProt Q9BZL6 (Q9BZL6 whole entry, looked up): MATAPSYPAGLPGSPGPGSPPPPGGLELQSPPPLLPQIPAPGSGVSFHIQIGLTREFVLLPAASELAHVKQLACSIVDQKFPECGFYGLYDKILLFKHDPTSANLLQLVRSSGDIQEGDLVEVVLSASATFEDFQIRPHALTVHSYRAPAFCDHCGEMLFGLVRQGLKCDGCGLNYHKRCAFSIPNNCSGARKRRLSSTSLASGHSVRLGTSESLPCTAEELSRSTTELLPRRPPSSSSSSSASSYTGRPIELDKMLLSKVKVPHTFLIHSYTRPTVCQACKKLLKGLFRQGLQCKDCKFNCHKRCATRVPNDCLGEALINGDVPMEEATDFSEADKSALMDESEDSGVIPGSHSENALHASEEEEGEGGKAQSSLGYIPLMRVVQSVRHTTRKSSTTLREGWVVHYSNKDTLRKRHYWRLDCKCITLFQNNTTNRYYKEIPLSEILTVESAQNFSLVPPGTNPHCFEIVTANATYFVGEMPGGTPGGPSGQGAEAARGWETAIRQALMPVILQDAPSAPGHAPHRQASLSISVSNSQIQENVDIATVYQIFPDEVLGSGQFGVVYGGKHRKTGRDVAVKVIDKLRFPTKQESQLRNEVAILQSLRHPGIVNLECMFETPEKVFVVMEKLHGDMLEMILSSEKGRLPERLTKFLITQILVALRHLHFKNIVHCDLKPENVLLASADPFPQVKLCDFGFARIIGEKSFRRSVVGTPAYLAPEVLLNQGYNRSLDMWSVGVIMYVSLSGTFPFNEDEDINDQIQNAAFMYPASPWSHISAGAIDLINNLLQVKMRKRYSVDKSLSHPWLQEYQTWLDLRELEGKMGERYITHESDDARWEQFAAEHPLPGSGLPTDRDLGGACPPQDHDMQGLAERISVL
Sequence of UniProt Q5JRX3 (Q5JRX3 whole entry, looked up): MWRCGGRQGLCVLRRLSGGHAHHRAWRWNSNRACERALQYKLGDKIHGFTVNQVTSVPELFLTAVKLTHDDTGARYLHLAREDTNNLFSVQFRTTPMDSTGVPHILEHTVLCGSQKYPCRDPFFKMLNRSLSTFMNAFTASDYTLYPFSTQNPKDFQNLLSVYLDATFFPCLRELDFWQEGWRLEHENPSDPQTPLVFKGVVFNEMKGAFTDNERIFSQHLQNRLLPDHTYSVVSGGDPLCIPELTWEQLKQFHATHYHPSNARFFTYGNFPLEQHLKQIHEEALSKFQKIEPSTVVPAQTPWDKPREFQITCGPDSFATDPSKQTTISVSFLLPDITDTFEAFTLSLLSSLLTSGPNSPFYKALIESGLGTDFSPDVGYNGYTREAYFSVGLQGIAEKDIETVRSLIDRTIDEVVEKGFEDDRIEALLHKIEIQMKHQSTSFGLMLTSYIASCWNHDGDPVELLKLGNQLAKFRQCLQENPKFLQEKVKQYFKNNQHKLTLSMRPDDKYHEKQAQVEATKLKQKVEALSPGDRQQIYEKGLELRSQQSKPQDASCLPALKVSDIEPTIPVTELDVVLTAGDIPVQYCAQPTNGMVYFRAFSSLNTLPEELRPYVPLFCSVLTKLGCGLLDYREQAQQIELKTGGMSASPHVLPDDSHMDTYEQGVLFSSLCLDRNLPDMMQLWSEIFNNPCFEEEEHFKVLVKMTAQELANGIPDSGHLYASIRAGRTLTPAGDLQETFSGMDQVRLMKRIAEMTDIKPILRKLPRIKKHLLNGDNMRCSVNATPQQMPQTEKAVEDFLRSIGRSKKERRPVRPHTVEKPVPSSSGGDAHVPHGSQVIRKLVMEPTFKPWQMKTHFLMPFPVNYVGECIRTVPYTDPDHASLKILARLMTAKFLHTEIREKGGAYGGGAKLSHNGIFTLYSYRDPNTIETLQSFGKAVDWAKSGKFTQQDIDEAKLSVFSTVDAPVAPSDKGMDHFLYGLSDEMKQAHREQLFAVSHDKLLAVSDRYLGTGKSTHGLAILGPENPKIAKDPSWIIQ
Sequence of UniProt P31323 (P31323 whole entry, looked up): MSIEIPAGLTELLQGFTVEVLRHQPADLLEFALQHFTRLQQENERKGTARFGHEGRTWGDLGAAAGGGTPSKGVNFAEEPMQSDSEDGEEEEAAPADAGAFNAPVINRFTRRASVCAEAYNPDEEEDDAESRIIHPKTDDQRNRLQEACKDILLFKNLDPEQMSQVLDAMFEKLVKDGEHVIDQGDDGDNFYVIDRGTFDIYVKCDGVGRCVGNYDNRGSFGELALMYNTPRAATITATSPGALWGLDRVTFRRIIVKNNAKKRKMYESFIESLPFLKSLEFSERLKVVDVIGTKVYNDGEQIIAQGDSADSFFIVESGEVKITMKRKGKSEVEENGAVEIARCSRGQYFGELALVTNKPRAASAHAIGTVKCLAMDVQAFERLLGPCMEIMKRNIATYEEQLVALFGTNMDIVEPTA
Sequence of UniProt Q15173 (Q15173 whole entry, looked up): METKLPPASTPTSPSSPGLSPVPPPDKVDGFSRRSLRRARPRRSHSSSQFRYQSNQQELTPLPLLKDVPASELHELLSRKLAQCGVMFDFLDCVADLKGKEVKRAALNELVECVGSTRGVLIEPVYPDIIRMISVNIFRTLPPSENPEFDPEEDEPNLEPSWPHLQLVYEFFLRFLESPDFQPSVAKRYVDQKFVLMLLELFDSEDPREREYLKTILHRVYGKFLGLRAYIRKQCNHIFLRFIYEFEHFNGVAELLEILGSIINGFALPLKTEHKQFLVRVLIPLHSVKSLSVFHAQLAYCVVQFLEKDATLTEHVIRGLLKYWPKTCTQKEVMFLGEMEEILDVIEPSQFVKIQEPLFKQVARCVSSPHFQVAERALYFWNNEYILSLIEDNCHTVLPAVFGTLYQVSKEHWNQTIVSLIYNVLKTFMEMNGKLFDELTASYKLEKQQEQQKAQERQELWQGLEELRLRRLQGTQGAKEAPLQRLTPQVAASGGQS

Row | Target | log2 fold change [1] | log2 fold change [2] | log2 fold change [3] | log2 fold change [4] | log2 fold change [5] | log2 fold change [6] | log2 fold change [7] | log2 fold change [8] | log2 fold change [9] | log2 fold change [10] | log2 fold change [11] | log2 fold change [12] | log2 fold change [13] | log2 fold change [14] | log2 fold change [15] | log2 fold change [16] | log2 fold change [17] | log2 fold change [18] | log2 fold change [19] | log2 fold change [20]
1 | PRKCD (UniProt Q05655) | -0.006 | -0.118 | 0.057 | 0.008 | -0.041 | -0.014 | 0.012 | 0.021 | -0.005 | 0.058 | -0.082 | 0.036 | -0.012 | -0.032 | -0.003 | -0.009 | 0.056 | -0.031 | 0.235 (active) | 0.002
2 | POLR2M (UniProt Q6EEV4) | 0.117 | -0.043 | 0.176 | 0.032 | -0.074 | – | 0.154 | -0.077 | 0.016 | -0.072 | 0.085 | – | 0.075 | 0.125 | 0.108 | -0.001 | -0.081 | – | 0.038 | –
3 | PGRMC1 (UniProt O00264) | -0.009 | -0.043 | 0.019 | 0.015 | 0.008 | 0.021 | -0.045 | 0.071 | -0.017 | -0.003 | -0.026 | 0.01 | -0.022 | 0.02 | -0.014 | 0.006 | -0.258 (active) | 0.006 | 0.006 | 0.03
4 | PITRM1 isoform 2 (UniProt Q5JRX3) | -0.026 | 0.001 | -0.01 | -0.018 | 0.127 | -0.008 | 0.07 | -0.048 | -0.021 | 0.007 | 0.016 | 0.04 | 0.023 | 0.008 | -0.029 | -0.012 | 0.228 (active) | -0.016 | -0.016 | 0.044
5 | PIP4P2 (UniProt Q8N4L2) | 0.038 | 0.031 | 0.311 | 0.039 | 0.01 | -0.016 | 0.022 | 0.03 | 0.038 | -0.16 | -0.03 | 0.038 | -0.021 | -0.009 | 0.062 | 0 | -0.12 | 0.006 | 0.052 | 0.111
6 | PPCDC (UniProt Q96CD2) | 0.1 | 0.003 | 0.066 | 0.047 | 0.006 | 0.008 | -0.342 | 0.165 | 0.018 | 0.038 | -0.08 | 0.034 | -0.053 | -0.037 | -0.054 | -0.082 | -0.027 | -0.051 | 0.032 | 0.028
7 | PRKAR2B (UniProt P31323) | 0.01 | 0 | 0.053 | -0.028 | -0.043 | -0.032 | 0.051 | -0.26 (active) | 0.007 | -0.17 | 0 | -0.021 | -0.05 | -0.117 | -0.023 | 0.04 | 0.1 | -0.014 | -0.032 | -0.046
8 | POLD1 (UniProt P28340) | 0.01 | 0.053 | -0.011 | -0.021 | -0.005 | 0.035 | 0.028 | -0.043 | 0.01 | 0.015 | 0.012 | -0.075 | 0.035 | 0.027 | 0.011 | 0.008 | 0.074 | 0.007 | 0.007 | -0.036
9 | PLK1 (UniProt P53350) | 0.053 | -0.009 | 0.003 | – | -0.009 | 0.014 | 0.165 | -0.279 | 0.021 | -0.335 (active) | 0.059 | -0.108 | -0.347 (active) | -0.268 | 0.006 | 0.097 | -0.034 | -0.003 | -0.023 | 0.003
10 | PRKD2 isoform 3 (UniProt Q9BZL6) | 0.041 | -0.048 | 0.034 | -0.358 (active) | -0.131 | 0.097 | 0.038 | -0.07 | 0 | 0.085 | 0.01 | -0.145 | -0.125 | 0.24 | 0.024 | 0.091 | -0.001 | -0.028 | 0.238 | -0.165
11 | PPP2R5B (UniProt Q15173) | -0.036 | 0 | -0.016 | -0.057 | 0.031 | 0 | -0.01 | -0.079 | 0.001 | -0.074 | 0.069 | -0.012 | -0.03 | -0.091 | -0.056 | -0.017 | 0.288 (active) | – | 0.046 | –
12 | PREP (UniProt H0Y5Y0) | – | 0.019 | – | – | 0.079 | – | 0.678 | -0.144 | – | – | 0.082 | – | – | – | – | – | – | – | 0.03 | –
